Sampled rows, rich in hits. Any-hit rate of the full collection: about 7.2%.
HCV inhibitor: inhibitors of hepatitis C virus infection | Huh7.5.1 HCVcc-Cre infection, luciferase reporter, 44 h | Potency, µM (top dose mostly 41.8 µM), inactives show at the highest dose activity change, negative = inhibition, hits mostly inhibitors | 340,000 compounds, 3.4% hits
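Cells seeded at 1,000/well and cultured 4 h, then compounds added followed by HCVcc-Cre virus (~0.5 moi). After 44 h further culture, luciferase substrate was added, plates held 15 min at room temperature, and luminescence read for 15 sec.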
Sm TGR inh: S. mansoni TGR enzyme inhibition | AID 485364 | Potency, µM (highest dose often 114 µM), for inactives: top-dose activity change, negative = inhibition, actives largely listed as inhibitors | Q962Y6 | 360,000 compounds, 3% hits | purified TGR, DTNB reduction, TNB absorbance 405 nm; note: nearly all actives have a fitted effect of over 60% in size
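Kinetic colorimetric format: TGR-catalysed, NADPH-driven DTNB reduction monitored via TNB absorbance. Enzyme dispensed at 20 nM; compound exposure 15 min at room temperature before reaction start.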
MARV entry inh: inhibitors of Marburg virus binding or cell entry; Marburg virus pseudotyped entry inhibition, cell reporter; Potency, µM (doses to about 37.8 µM), without a hit: at the highest dose activity change, negative = inhibition, most hits filed as inhibitors; 300,000 compounds, 1.8% hits; AID 540276; calls by dose curve; tested in HEK293 cells
Lassa entry inh: inhibitors of Lassa virus binding or cell entry; 300,000 compounds, 1.2% hits; Lassa virus pseudotype entry inhibition, cell reporter; Potency, µM (top dose mostly 37.9 µM), for inactives: at the top dose activity change, negative = inhibition, actives largely listed as inhibitors; calls by dose curve; tested in HEK293 cells; note: nearly all actives have a fitted effect of over 50% in size
FMDV inh: foot and mouth disease virus antiviral activity; Potency, µM (titrated, usually from 57.9 µM), without a hit: top-dose activity change, negative = inhibition, most hits filed as inhibitors; 410,000 compounds, 1.2% hits; FMDV antiviral cell-based qHTS; AID 1159524; calls by dose curve; tested in HEK293T cells; note: read-out not given here; nearly all actives have a fitted effect of over 45% in size
RE007 growth inh: less growth of the S. pombe RE007 Vpr strain; S. pombe RE007 Vpr strain, BacTiter-Glo ATP luminescence, 24 h; Potency, µM (doses to about 92.2 µM), without a hit: at the highest dose activity change, negative = less growth, usual class: inhibitors; 360,000 compounds, 0.21% hits; active = well fitted falling curve with a large enough effect; inconclusive = small, poorly fitted or top-dose-only effect; inactive = no such curve, though single readings can be large or run the other way; note: nearly all actives have a fitted effect of over 50% in size
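Fission yeast strain RE007, carrying one chromosomally integrated HIV-1 vpr copy, was seeded at OD 0.01 in PMG+AL medium with 23 nL pinned compound. After 24 h at 30 °C and 99% humidity, viability was read by BacTiter-Glo luminescence.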
* = called active by the depositor; i = inactive; ? = inconclusive; . = not tested or not shown; ! = not active in a repeat; [ ] = dose if it differs, or a comment. Unless noted, calls come from the whole dose curve; as a rule, active = well fitted curve in the direction sought with a large enough effect; inconclusive = small, poorly fitted or top-dose-only effect, or another doubt; inactive = no such curve, though single readings can be large; an effect the other way counts as inactive or inconclusive. % is set by controls: 0 for no effect and ±100 for the full control effect; potency is the fitted concentration of half-maximal effect.

SMILES	HCV inhibitor	Sm TGR inh	MARV entry inh	Lassa entry inh	FMDV inh	RE007 growth inh
CCn1c(=O)c2cc(C(=O)NCCOC)sc2c2ccccc21	10µM*	-6%	9%[46.1 µM]	0%[46.1 µM]	-11%	17%
Cc1ccc(NCc2nnc(SCc3ccc(C#N)cc3)n2Cc2ccco2)c(C)c1	-30%	27%	?	6%	-13%	-12%
Cc1ccc(NC(=O)c2ccccc2Cl)cc1-n1cnnn1	-5%	0%	?	15%	10%	-19%
CC(C)c1ccc(Nc2ncnc3onc(-c4ccc(F)cc4)c23)cc1	.	-7%	.	?	-15%	.
CCOc1cc(CNC(=O)c2ccc3c(c2)N(C)C(=O)C2CCCCN32)ccc1OC (stereo unspecified)	.	35%	.	-1%[46.1 µM]	-11%	.
O=C(CCS(=O)(=O)c1ccccc1Cl)NCc1ccc(F)cc1	10%	32µM*	.	.	-18%	-13%
CCN(c1ccccc1)S(=O)(=O)c1ccc2ccccc2c1	5.6µM*	0%	-24%	8%	20%	-5%
Cc1c(Cl)cccc1NC(=S)N1CCCN(Cc2ccccc2F)C1	1%	-3%	10µM*	?	1%	i
Cc1ccc(C)c(SCC(=O)NC(=O)NCc2ccccc2)c1	19%	-25%	-12%	?	-19%	14%
Cc1onc(-c2ccccc2)c1C(=O)NC(=S)NNC(=O)c1ccc(O)cc1O	?	-2%	?	2.5µM*	-14%	4%
Cc1cc(=O)oc(C)c1C(=O)Nc1ccc2nsnc2c1	5%	-2%	24%	6%	25µM*	15%
Cc1[nH]c2ccccc2c1CC#N	22%	-36%	?	-9%[46.1 µM]	1%	29%
CN(C)c1cccc2c1c(NS(=O)(=O)c1cn(C)cn1)nn2C	0%	50µM*	.	.	-4%	14%
COc1cccc(NC(=S)N/N=C2\CC(C)(C)Oc3ccc(O)cc32)c1	9%	4%	.	.	?	2%
Cc1ccc(C)c(S(=O)(=O)Nc2cc(SCC(=O)O)c(O)c3ccccc23)c1	?	3.5µM*	?	?	?	-30%
N#Cc1cccc(-c2nc3cnc(N4CCOCC4)nc3n(C3CC3)c2=O)c1	.	.	.	.	0%	.
Cc1ccc2c(c1)c1c(n2CC(O)CN2CCCCCC2)CCCC1 (stereo unspecified)	10µM*	-13%	6.3µM*	?	-28%	?
Cc1cccc(-n2ncc3c(NNC(=O)c4ccccc4Cl)ncnc32)c1	.	7%	.	1%[46.1 µM]	-17%	.
CCCCCCn1c(SCC(C)C)nc2c1c(=O)[nH]c(=O)n2C	?	-4%	-22%	-5%	?	8%
CN(C)S(=O)(=O)c1ccc(NC(=O)CSc2ncnc3ccccc23)cc1	4%	-1%	9%	2%	0%	-3%
Cc1ccc(N/C(SCc2ccccc2C)=C(/C#N)C(=O)NCc2ccco2)cc1C	?	-2%	?	?	-27%	-4%
C/C=C/C(=O)Nc1cccc(C2=NOC3(C2)C[C@@H](C(N)=O)N(C(=O)c2cc([N+](=O)[O-])cc([N+](=O)[O-])c2)C3)c1 (stereo partly specified)	-16%	0%	.	.	-12%	-24%
O=c1oc2ccccc2cc1-c1csc(Nc2nc3c(F)cccc3s2)n1	13µM*	-9%	?	?	7.1µM*	9%
O=C(Nc1ccc2nc3ccccc3nc2c1)c1ccccc1	?	2%	?	11µM*	-24%	-15%
CC(C)(C)c1ccc(S(=O)(=O)NCc2ccc3c(c2)CCN3C(=O)c2ccccc2)cc1	.	3%	.	?	?	.
SMILES	HCV inhibitor	Sm TGR inh	MARV entry inh	Lassa entry inh	FMDV inh	RE007 growth inh
COCCOC(=O)C1=C(C)NC(=O)NC1c1ccc(-c2ccc(F)cc2)o1 (stereo unspecified)	-7%	10µM*	-27%[46.1 µM]	-29%	-3%	-5%
Cc1ccc(C(c2nnnn2CC2CCCO2)N2CCN(c3cccc(C)c3C)CC2)cc1 (stereo unspecified)	11µM*!	-2%	?	?	-29%	8%
Cc1ccc(C(=O)N2CCc3cc(CNC(=O)CSc4ccccc4)ccc32)cc1	.	-5%	.	?	6%	.
CCN1CCN(S(=O)(=O)c2ccc(Cl)c(C(=O)Nc3nnc(C)s3)c2)CC1	2%	-5%	-18%[46.1 µM]	-12%	-5%	-1%
O=C(Nc1cccc(F)c1)N1CCCC2(CCN(C(=O)c3cnccn3)CC2)C1	.	.	.	.	-4%	.
CC(C)CC(COCc1ccc(Cl)cc1)N1CCN(C(=O)c2ccc(Cl)cc2Cl)CCC1=O (stereo unspecified)	?	-11%	?	15µM*	-16%	31%
COC(=O)[C@@H]1CCCN1C(=O)c1c(OC)cc(=O)n2c1CCN(Cc1c(C)[nH]c3ccccc13)CC2	.	.	.	.	14%	.
CCCCOc1ccc(Br)cc1/C(C)=N/NC1=NCCN1	3.2µM*	5%	10µM*	11µM*	14µM*	-21%
Cc1ccc(-c2csc(NC(=O)COC(=O)c3cccc(S(=O)(=O)N4CCOCC4)c3)n2)cc1	-7%	0%	?	-24%	-6%	-4%
CCN(CC)C(=O)c1oc2ccc(S(=O)(=O)N3CCCCCC3)cc2c1C	25µM*	-8%	?	?	?	18%
O=C(NCCc1cccnc1)c1cnn(-c2ncc3c(n2)-c2ccccc2CC3)c1C1CC1	.	.	.	.	7%	.
CCC1(c2ccc(F)cc2)NC(=O)N(CC(=O)Nc2cccc(S(=O)(=O)N3CCCC3)c2)C1=O (stereo unspecified)	?	.	.	.	-15%	2%
Cc1ccc(C)c(Cn2c(O)c(N=NC(=S)Nc3ccccc3F)c3ccccc32)c1	3.2µM*	2%	?	?	0%	6%
COc1ccc(CC(=O)Nc2cc(S(=O)(=O)N3CCOCC3)ccc2N2CCCC2)cc1OC	8%	.	-4%[46.1 µM]	28%[46.1 µM]	-22%	10%
C=COC[C@H]1CN2[C@H](c3ccc(Br)cc3)[C@H](C)CC[C@H]2C(=O)O1	.	.	-1%[14.2 µM]	.	.	.
COc1ccc(OC)c(S(=O)(=O)NCc2cccn2Cc2cccc(C)c2)c1	.	-10%	.	?	37%	.
CCOC(=O)c1ccccc1NC(=O)N1CCOc2ccc(Cl)cc21	.	-7%	.	8%[46.1 µM]	-29%	.
CN1/C(=C\C(=S)NC(=O)c2cccc(Br)c2)C(C)(C)c2ccccc21	11µM*	1%	?	-1%	?	.
Cc1ccsc1C(=O)C1CCCN(Cc2cccn2-c2ccccn2)C1 (stereo unspecified)	-23%	-14%	5.6µM*	?	?	-16%

Screening data (PubChem)
